# Measurements: PubChem BioAssay (EPA / NIEHS)
# Active and inactive are the calls of the source. How the source made its calls: active means hit-call score of the fitted dose curve at least 0.9, where 1 is the maximum; inactive means score below 0.9.
# Assays:
# [1] = ATG_CRE_CIS: Attagene CIS-FACTORIAL HepG2 Assay for human cAMP Responsive Element (CRE) binding protein 3 (AID 2282926); conditions: HepG2 CRE cis-reporter, Attagene multiplexed mRNA; actives raise or lower the signal
# Method in brief: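 Assay format: transient reporter transfection of HepG2, 24 h treatment, total RNA isolation with DNase I step. Reporter abundance read by fluorescence after PCR and capillary separation; DMSO-normalised gain or loss fitting.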
# [2] = biological target: CCAAT/enhancer-binding protein beta (Homo sapiens) (UniProt P17676); test: ATG_C_EBP_CIS: Attagene CIS-FACTORIAL HepG2 Assay for human CCAAT/Enhancer Binding Protein (C/EBP) beta (AID 2282927); conditions: HepG2 Attagene cis-factorial transcription factor reporter; actives raise or lower the signal
# Method in brief: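 HepG2 transiently transfected with multiplexed reporter units under cis-regulatory promoters reporting endogenous C/EBPb activity. After 24 h exposure, reporter mRNA assayed by RT-PCR, fluorescent labelling, HpaI digestion and capillary electrophoresis; bidirectional fitting versus DMSO.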
# [3] = ATG_CMV_CIS: Attagene CIS-FACTORIAL HepG2 Assay for human CMV (Internal Marker) (AID 2282928); conditions: HepG2 CMV promoter reporter, transcription factor profiling; actives raise or lower the signal;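 further: endpoint acts as a background internal control marker rather than a target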
# Method in brief: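 Reporter transcripts from transfected HepG2 cells are isolated after 24 h of chemical dosing, reverse-transcribed and amplified. Fragments labeled with 6-FAM are cut with HpaI and quantified by capillary electrophoresis; DMSO defines baseline.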
# [4] = ATG_DR4_LXR_CIS: Attagene CIS-FACTORIAL HepG2 Assay for human Liver X Receptor (LXR), DR4 submotif (AID 2282929); conditions: HepG2 Attagene DR4 cis-reporter, mRNA transcription; actives raise or lower the signal
# Method in brief: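 After transient transfection with multiplexed cis-promoter reporter units, HepG2 cells received test chemicals for 24 h. Reporter mRNA induction, detected by fluorescence after RT-PCR and capillary electrophoresis, was scored relative to DMSO.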
# [5] = biological target: Aryl hydrocarbon receptor (Homo sapiens) (UniProt P35869); test: ATG_Ahr_CIS: Attagene CIS-FACTORIAL HepG2 Assay for human Aryl Hydrocarbon Receptor (Ahr) (AID 2282930); conditions: HepG2 AhR cis-factorial reporter transcription; actives raise or lower the signal
# Method in brief: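 HepG2 cells transiently transfected with cis-element-driven multiplexed reporter units; endogenous AhR activity read as reporter mRNA 24 h after dosing, via RT-PCR, 6-FAM labelling, HpaI digestion and capillary electrophoresis. Bidirectional fit relative to DMSO.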
# Chain of CCAAT/enhancer-binding protein beta (Homo sapiens) (P17676 whole entry, looked up): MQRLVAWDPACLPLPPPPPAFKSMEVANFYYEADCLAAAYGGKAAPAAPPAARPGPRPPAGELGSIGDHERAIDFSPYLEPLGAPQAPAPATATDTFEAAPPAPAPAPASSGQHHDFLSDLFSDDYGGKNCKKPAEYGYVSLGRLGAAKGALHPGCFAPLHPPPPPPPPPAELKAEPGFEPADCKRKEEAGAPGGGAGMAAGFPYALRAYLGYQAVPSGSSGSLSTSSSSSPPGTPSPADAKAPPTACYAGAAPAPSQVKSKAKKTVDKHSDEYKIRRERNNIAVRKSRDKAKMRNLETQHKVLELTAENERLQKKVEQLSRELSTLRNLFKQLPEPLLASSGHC
# Chain of Aryl hydrocarbon receptor (Homo sapiens) (P35869 whole entry, looked up): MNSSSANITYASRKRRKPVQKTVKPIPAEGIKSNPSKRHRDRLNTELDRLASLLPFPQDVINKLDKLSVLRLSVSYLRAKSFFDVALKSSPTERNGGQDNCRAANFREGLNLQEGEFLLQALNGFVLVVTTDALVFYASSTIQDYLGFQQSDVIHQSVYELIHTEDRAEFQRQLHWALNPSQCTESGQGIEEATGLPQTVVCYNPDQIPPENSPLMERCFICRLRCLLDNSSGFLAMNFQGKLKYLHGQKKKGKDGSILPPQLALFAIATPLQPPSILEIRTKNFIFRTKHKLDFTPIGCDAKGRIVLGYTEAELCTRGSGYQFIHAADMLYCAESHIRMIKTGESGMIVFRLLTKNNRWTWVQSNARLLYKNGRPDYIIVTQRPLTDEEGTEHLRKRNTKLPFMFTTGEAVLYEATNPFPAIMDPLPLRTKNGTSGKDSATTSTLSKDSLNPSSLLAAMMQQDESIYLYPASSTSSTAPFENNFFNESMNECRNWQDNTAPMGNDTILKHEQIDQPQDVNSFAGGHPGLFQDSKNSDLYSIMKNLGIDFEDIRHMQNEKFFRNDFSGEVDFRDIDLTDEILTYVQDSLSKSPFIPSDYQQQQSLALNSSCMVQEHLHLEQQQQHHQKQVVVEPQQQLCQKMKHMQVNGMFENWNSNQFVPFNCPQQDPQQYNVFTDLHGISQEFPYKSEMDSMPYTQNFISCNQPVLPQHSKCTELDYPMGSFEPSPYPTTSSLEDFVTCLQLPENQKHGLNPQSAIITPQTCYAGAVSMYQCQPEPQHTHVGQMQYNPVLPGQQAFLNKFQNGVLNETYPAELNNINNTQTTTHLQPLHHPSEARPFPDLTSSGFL
SMILES,outcome [1],outcome [2],outcome [3],outcome [4],outcome [5],AC50 [3],AC50 [4],AC50 [5],AC50 [1],AC50 [2]
O=c1nc(O)n(Cl)c(=O)n1Cl,inactive,inactive,inactive,inactive,inactive,–,–,–,–,–
Oc1ccc(Cc2ccc(O)cc2)cc1,inactive,inactive,–,inactive,inactive,77.1 µM (active),–,–,–,–
c1cc[c]([Sb]([c]2ccccc2)[c]2ccccc2)cc1,inactive,inactive,–,–,inactive,64.8 µM (active),9.64 µM (active),–,–,–
CCOc1ccc(N)cc1,inactive,inactive,inactive,inactive,inactive,–,–,–,–,–
CC1(C)[C@H](/C=C2\CCSC2=O)[C@@H]1C(=O)OCc1coc(Cc2ccccc2)c1,inactive,inactive,inactive,–,inactive,–,17.9 µM (active),–,–,–
CC(C)(COCC1CO1)COCC1CO1 (stereo not given),inactive,inactive,inactive,inactive,inactive,–,–,–,–,–
CC(C)[N+](=O)[O-],inactive,inactive,inactive,inactive,inactive,–,–,–,–,–
COC(=O)c1cc(Oc2ccc(Cl)cc2Cl)ccc1[N+](=O)[O-],inactive,inactive,inactive,inactive,–,–,–,17 µM (active),–,–
Cc1ccc(CCl)cc1,inactive,inactive,inactive,inactive,inactive,–,–,–,–,–
OC[C@@H](O)[C@H]1O[C@@H]2O[C@H](C(Cl)(Cl)Cl)O[C@@H]2[C@H]1O,inactive,inactive,inactive,inactive,inactive,–,–,–,–,–
CC(O)(CS(=O)(=O)c1ccc(F)cc1)C(=O)Nc1ccc(C#N)c(C(F)(F)F)c1 (stereo not given),inactive,inactive,inactive,inactive,inactive,–,–,–,–,–
CCCCC(CC)C(=O)Cl (stereo not given),inactive,inactive,inactive,inactive,inactive,–,–,–,–,–
c1ccc(-c2cccc(-c3ccccc3)c2)cc1,inactive,inactive,inactive,–,–,–,27.4 µM (active),21.9 µM (active),–,–
C[C@H]1C(=O)O[C@@H]2CCN3CC=C(COC(=O)[C@](C)(O)[C@]1(C)O)[C@H]23,inactive,inactive,inactive,inactive,inactive,–,–,–,–,–
Nc1cccnc1,inactive,inactive,inactive,inactive,inactive,–,–,–,–,–
CN(C)[C@@H]1C(=O)C(C(N)=O)=C(O)[C@@]2(O)C(=O)C3=C(O)c4c(O)ccc(Cl)c4[C@@](C)(O)[C@H]3C[C@@H]12,inactive,inactive,–,inactive,inactive,25.9 µM (active),–,–,–,–
CCOC(=O)Cc1ccccc1,inactive,inactive,inactive,inactive,inactive,–,–,–,–,–
C#CCOC(=O)/C=C(C)/C=C/CC(C)CCCC(C)C (stereo not given),–,inactive,–,–,inactive,36.9 µM (active),96.1 µM (active),–,39.7 µM (active),–
CNC(=O)CSP(=O)(OC)OC,inactive,inactive,inactive,inactive,inactive,–,–,–,–,–
C1CCC(C2CCCCC2)CC1,inactive,inactive,–,inactive,inactive,86.2 µM (active),–,–,–,–
O=[N+]([O-])c1ccc(Cl)c([N+](=O)[O-])c1,inactive,inactive,inactive,–,inactive,–,5.36 µM (active),–,–,–
Fc1cccc(Cl)c1CCl,–,inactive,inactive,inactive,inactive,–,–,–,41.8 µM (active),–
C#CCO,inactive,inactive,inactive,inactive,inactive,–,–,–,–,–

SMILES,outcome [1],outcome [2],outcome [3],outcome [4],outcome [5],AC50 [3],AC50 [4],AC50 [5],AC50 [1],AC50 [2]
Cc1ccccc1OP(=O)(Oc1ccccc1C)Oc1ccccc1C,inactive,inactive,inactive,–,inactive,–,13.9 µM (active),–,–,–
O=[N+]([O-])c1ccc(Nc2ccccc2)cc1,inactive,inactive,inactive,inactive,inactive,–,–,–,–,–
Nc1c(Oc2ccccc2)cc(O)c2c1C(=O)c1ccccc1C2=O,inactive,inactive,inactive,inactive,–,–,–,1.71 µM (active),–,–
CCCCOC(=O)COC(=O)c1ccccc1C(=O)OCCCC,inactive,inactive,inactive,inactive,inactive,–,–,–,–,–
CC(c1ccccc1)(c1ccc(O)cc1)c1ccc(O)cc1,inactive,inactive,inactive,–,inactive,–,11.1 µM (active),–,–,–
C=CC(=O)NC(C)(C)CC(C)=O,inactive,inactive,inactive,inactive,inactive,–,–,–,–,–
CC(=Cc1ccccc1)[N+](=O)[O-],inactive,inactive,–,–,inactive,19.3 µM (active),5.88 µM (active),–,–,–
BrCC(Br)c1ccccc1 (stereo not given),inactive,inactive,inactive,inactive,inactive,–,–,–,–,–
CS(=O)(=O)c1ccc(C(=O)C2C(=O)CCCC2=O)c(Cl)c1COCC(F)(F)F,inactive,inactive,inactive,inactive,inactive,–,–,–,–,–
C[C@]12CC[C@@H](O)C[C@@H]1CC[C@@H]1[C@@H]2CC[C@]2(C)C(=O)CC[C@@H]12,inactive,inactive,inactive,inactive,inactive,–,–,–,–,–
OCC(c1ccc(Cl)cc1)c1ccc(Cl)cc1,inactive,inactive,–,–,inactive,45.2 µM (active),50.2 µM (active),–,–,–
O=C(Nc1ccc(Br)cc1)c1cc(Br)cc(Br)c1O,inactive,inactive,inactive,inactive,–,–,–,0.63 µM (active),–,–
ClCCCCl,inactive,inactive,inactive,inactive,inactive,–,–,–,–,–
O=[N+]([O-])c1c2ccccc2cc2ccccc12,inactive,inactive,inactive,inactive,inactive,–,–,–,–,–
[Cl][Sn]([c]1ccccc1)([c]1ccccc1)[c]1ccccc1,–,inactive,inactive,–,–,–,0.67 µM (active),1.09 µM (active),0.367 µM (active),–
O=C(O)CC(O)(CC(=O)O)C(=O)O,inactive,inactive,inactive,inactive,inactive,–,–,–,–,–
C=CCOC(F)(C(F)(F)F)C(F)(F)F,inactive,inactive,inactive,inactive,inactive,–,–,–,–,–
CC(C=O)Cc1ccc2c(c1)OCO2 (stereo not given),inactive,inactive,inactive,inactive,inactive,–,–,–,–,–
CCOP(=S)(OCC)Oc1ccc(Cl)cc1Cl,inactive,inactive,–,inactive,inactive,63 µM (active),–,–,–,–
CC(C)CP(=S)(S)CC(C)C,inactive,inactive,inactive,inactive,inactive,–,–,–,–,–
NC(=O)CCl,inactive,inactive,inactive,inactive,inactive,–,–,–,–,–
CCOC(=O)C(SP(=S)(OC)OC)c1ccccc1 (stereo not given),inactive,inactive,inactive,inactive,inactive,–,–,–,–,–
CCOC(=O)c1ccccc1S(=O)(=O)NC(=O)Nc1nc(Cl)cc(OC)n1,inactive,inactive,inactive,inactive,inactive,–,–,–,–,–

SMILES,outcome [1],outcome [2],outcome [3],outcome [4],outcome [5],AC50 [3],AC50 [4],AC50 [5],AC50 [1],AC50 [2]
CCOP(=S)(OCC)OP(=S)(OCC)OCC,inactive,inactive,inactive,–,inactive,–,29.5 µM (active),–,–,–
CCOP(=O)(OCC)SCCSCC,inactive,inactive,inactive,inactive,inactive,–,–,–,–,–
CCC(C)(C#N)N=NC(C)(C#N)CC (stereo not given),inactive,inactive,inactive,inactive,inactive,–,–,–,–,–
CC1CC(=O)O1 (stereo not given),inactive,inactive,inactive,inactive,inactive,–,–,–,–,–
Cc1cccc(C)c1NC(=O)CN1CCCC1=O,inactive,inactive,inactive,inactive,inactive,–,–,–,–,–
Clc1cnc(Oc2ccc(Oc3ncc(Cl)cc3Cl)cc2)c(Cl)c1,inactive,inactive,inactive,inactive,–,–,–,5.93 µM (active),–,–
C[N+](C)(C)Cc1ccccc1,inactive,inactive,inactive,inactive,inactive,–,–,–,–,–
CCOC(=O)CC(=O)CCl,–,–,–,–,inactive,65.7 µM (active),61.6 µM (active),–,176 µM (active),183 µM (active)
CC(C)(C#N)N=NC(C)(C)C#N,inactive,inactive,inactive,inactive,inactive,–,–,–,–,–
O=S1OC[C@@H]2[C@H](CO1)[C@]1(Cl)C(Cl)=C(Cl)[C@@]2(Cl)C1(Cl)Cl (stereo not given in full),inactive,inactive,–,–,inactive,100 µM (active),27.1 µM (active),–,–,–
CC(C)(C1CCC(O)CC1)C1CCC(O)CC1 (stereo not given),inactive,inactive,inactive,inactive,inactive,–,–,–,–,–
O=C(CBr)c1ccc(O)cc1,inactive,inactive,inactive,inactive,inactive,–,–,–,–,–
CCNc1nc(NCC)nc(SC)n1,inactive,inactive,inactive,inactive,inactive,–,–,–,–,–
CCCCCCCCCCCCBr,inactive,inactive,inactive,–,inactive,–,48.2 µM (active),–,–,–
N#Cc1ccccc1N,inactive,inactive,inactive,inactive,–,–,–,33.2 µM (active),–,–
O=NN1CCCCCCC1,inactive,inactive,inactive,inactive,inactive,–,–,–,–,–
CN(C)c1ccc(N=O)cc1,inactive,inactive,–,–,–,7.81 µM (active),9.26 µM (active),8.04 µM (active),–,–
NNCCO,inactive,inactive,inactive,inactive,–,–,–,25.7 µM (active),–,–
CN(C)CCN(C)C,inactive,inactive,inactive,inactive,inactive,–,–,–,–,–
OC(c1ccc(Cl)cc1)(c1ccc(Cl)cc1)c1cccnc1,inactive,–,inactive,–,inactive,–,11.1 µM (active),–,–,11.1 µM (active)
N#Cc1ccncc1,inactive,inactive,inactive,inactive,inactive,–,–,–,–,–
COc1nn(C(=O)NS(=O)(=O)c2ccccc2OC(F)(F)F)c(=O)n1C,inactive,inactive,inactive,inactive,inactive,–,–,–,–,–
